Assay results: PubChem BioAssay (NCI)
The panel holds about 83,000 compounds, 20% with a hit somewhere; the sample as a whole holds those more often.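 Growth was measured after 48 h exposure to one concentration of compound in 96-well plates. Values under 10 count as active.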 A number with no mark means an inactive call. Activity calls are given as the source filed them.

Experiments:
Assay in all cases: NCI-60 one-dose screen, 48 h (100 = growth as untreated, 0 = no growth, -100 = all killed)
Details in all cases: 10 µM unless noted
[1] = system: NCI-H23 lung
[2] = system: NCI-H226 lung
[3] = system: NCI-H322M lung
[4] = system: HOP-62 NSCLC
[5] = system: NCI-H460 lung
[6] = system: HOP-92 NSCLC
[7] = system: NCI-H522 lung
[8] = system: A549/ATCC NSCLC
[9] = system: 786-0 renal
[10] = system: COLO 205 colon
[11] = system: DU-145 prostate
[12] = system: K-562 leukemia
[13] = system: MALME-3M melanoma
[14] = system: MDA-MB-231 breast
[15] = system: RXF 393 renal
[16] = system: SF-268 CNS
[17] = system: SF-295 CNS
[18] = system: SF-539 CNS
[19] = system: UACC-257 melanoma
[20] = system: M14 melanoma

Structure (SMILES)	growth [1] [%]	growth [2]	growth [3]	growth [4]	growth [5]	growth [6] [%]	growth [7]	growth [8]	growth [9]	growth [10]	growth [11]	growth [12]	growth [13]	growth [14]	growth [15]	growth [16] [%]	growth [17] [%]	growth [18]	growth [19]	growth [20]
N#C/C(=C\c1ccc(Br)cc1)n1nnc2c(F)cccc21	10.3	25.5%	0.929% (active)	53.8%	-33.7% (active)	19.2	-52.1% (active)	14.8%	-13.5% (active)	-15.9% (active)	5.36% (active)	12%	-2.35% (active)	-10.6% (active)	-57.9% (active)	20.3	24.7	-7.82% (active)	-10.7% (active)	2.49% (active)
O=c1c(/C=C/c2ccco2)nnc2sc(Nc3ccc(Cl)cc3)nn12	96.2	85.4%	83.8%	89%	101%	89.2	90.8%	101%	103%	114%	111%	97.9%	100%	96.4%	114%	103	105	90.6%	104%	101%
C=C(C)[C@@H]1CC[C@]2(C(=O)N3CCN(C)CC3)CC[C@]3(C)[C@H](CC[C@@H]4[C@@]5(C)CC(CCCNC(C)=O)(CCCNC(C)=O)[C@H](OC(C)=O)C(C)(C)[C@@H]5CC[C@]43C)[C@@H]12	98.2	99.1%	105%	103%	99.5%	98.2	96.3%	102%	99.8%	106%	108%	81.1%	98%	108%	109%	98.9	99.4	101%	109%	104%
O=C(CN1C(=O)S/C(=C\C(Cl)=C\c2ccccc2)C1=O)NC1C=CS(=O)(=O)C1 (stereo not given)	16.7	-21.7% (active)	88.9%	86.5%	54%	37.2	-46.2% (active)	68.5%	-74.4% (active)	-21.8% (active)	24.8%	4.66% (active)	-24.9% (active)	14.3%	-77.8% (active)	63.9	80.8	1.56% (active)	45.2%	-49.9% (active)
Cc1ccc(Cc2cnc(NC(=O)c3cc(C)oc3C)s2)cc1	76.1	90.4%	70.8%	86%	31.3%	79.1	57.3%	55%	76.8%	115%	75.6%	29.5%	85.2%	79.6%	58.7%	67.8	66.6	76.8%	94.2%	70.8%
Nn1c(-c2ccc(Cl)cc2)nc2c(-c3ccc(Cl)cc3)nc3ccc(Cl)cc3c2c1=O	56.3	1.77% (active)	35.3%	-78.2% (active)	-63.2% (active)	27.4	48.9%	-61.2% (active)	-65.3% (active)	22.3%	-32.5% (active)	18.5%	10.1%	36.6%	1.11% (active)	14.8	22.6	14.1%	3.36% (active)	-0.438% (active)
Nc1nc(N)c2c(n1)NC(c1ccc(Cl)cc1)CC(c1cccc(Nc3ccncc3)c1)=N2 (stereo not given)	54.7	95.3%	63.9%	75.5%	23.2%	48.5	88.6%	30.6%	41.9%	50.5%	70%	27%	57%	49.8%	49.2%	61.7	64.5	63.5%	52.3%	35.4%
